Data on 66 molecules can be found in PubChem BioAssay AID588342 (National Center for Advancing Translational Sciences (NCATS), 2011).

The whole screen tested about 360,000 compounds, of which about 25,000 (6.9%) were called active. About 9% were inconclusive and are not listed. Calls come from the whole dose curve; as a rule, active = well fitted inhibition curve with a large enough effect; inconclusive = small, poorly fitted or top-dose-only effect; inactive = flat fitted curve, though single readings scatter. Shown is part of a subset that was picked to be rich in actives. Entries that show only a call come without a potency.
Potency is the fitted concentration of half-maximal effect.

Sequence of Luciferin 4-monooxygenase (Photinus pyralis) (P08659 whole entry, looked up): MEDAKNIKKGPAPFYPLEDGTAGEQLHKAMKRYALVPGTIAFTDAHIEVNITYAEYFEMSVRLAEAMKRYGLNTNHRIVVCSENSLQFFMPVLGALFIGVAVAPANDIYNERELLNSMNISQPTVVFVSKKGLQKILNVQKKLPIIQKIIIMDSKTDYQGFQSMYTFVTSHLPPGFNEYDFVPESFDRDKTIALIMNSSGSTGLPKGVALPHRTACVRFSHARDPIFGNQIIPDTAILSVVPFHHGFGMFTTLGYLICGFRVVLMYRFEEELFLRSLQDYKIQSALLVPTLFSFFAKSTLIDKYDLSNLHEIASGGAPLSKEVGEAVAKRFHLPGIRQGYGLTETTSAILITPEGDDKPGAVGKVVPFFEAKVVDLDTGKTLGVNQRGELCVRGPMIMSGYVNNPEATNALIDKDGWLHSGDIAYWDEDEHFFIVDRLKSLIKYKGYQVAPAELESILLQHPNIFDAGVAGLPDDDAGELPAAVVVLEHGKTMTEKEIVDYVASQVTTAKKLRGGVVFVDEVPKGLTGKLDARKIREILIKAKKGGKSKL

This test concerns the target Luciferin 4-monooxygenase (Photinus pyralis) (UniProt P08659). Nature of the test: qHTS profiling assay for firefly luciferase inhibitor/activator using purifed enzyme and Km concentrations of substrates (counterscreen for miR-21 project). Note: nearly all actives have a fitted effect of over 55% in size. The conditions noted are these: purified FLuc, luminescence inhibition; series mostly up to 57.5 µM. The procedure, abridged: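 Biochemical qHTS of compounds, final roughly 60 µM downward over six points, against 10 nM purified firefly luciferase using Km concentrations of substrates (10 uM D-luciferin, 10 uM ATP) in Tris acetate pH 7.5 buffer; luminescence output.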
In general terms: Quantitative high-throughput screening tests each substance at several concentrations.
Regarding `CC(=O)Nc1ccc(S(=O)(=O)Nc2nccc(/C=C/c3ccccc3F)n2)cc1`, the Potency result was “inactive”.

Turning to `O=C(Nc1ccc(CSc2ccccc2)cc1)c1ccc(CN2CCOCC2)cc1`, the Potency entry is “inactive”.

Regarding `O=C(COC(=O)Cc1ccc(Br)cc1)Nc1ccc(N2CCOCC2)cc1`, the Potency result was “inactive”.

Regarding `O=C(CN1C(=O)COc2ccc(S(=O)(=O)N3CCOCC3)cc21)N1CCN(c2cccc(Cl)c2)CC1`, the Potency result was “inactive”.

Consider `O=C(N/N=C/c1cccc(O)c1)c1cc2c(ccc3ccccc32)o1`, for which the Potency was 10.7 µM (active).

Consider `CCCNC(=O)c1ccc2c(c1)ncn2-c1ccc(C)cc1C`, for which the Potency entry was “inactive”.

For `COc1cccc(CC(=O)Nc2ccc(-c3csc(C)n3)cc2)c1`, the Potency is 16.9 µM (active).

With `COC(=O)c1ccccc1NC(=O)c1cc(-c2ccccc2O)no1`, the Potency entry was “inactive”.

For the molecule `O=C(CN1C2CCC1CC(NC(=O)C1CC1)C2)NCc1ccccc1` (stereo unspecified), the Potency result is “inactive”.

Take `CCOC(=O)N1CCN(Cc2nc3cc(NC(C)=O)ccc3n2C)CC1`: the Potency entry was “inactive”.

As for `CCOC(=O)c1c(NC(C)=O)c2c3c(sc2n1Cc1c(C)cc(C)cc1C)CCCC3`, the Potency result is “inactive”.

For `O=C(Nc1cccc(F)c1)NC1CCCCCCC1`, the Potency is 15.1 µM (active).

Take `CSCCNC(=O)c1ccc2nc(Cc3ccccc3F)oc2c1`: the Potency was 19 µM (active).

With `COc1ccc(Cc2nc3ccc(C(=O)NCc4ccc(OC)cc4OC)cc3o2)cc1`, the Potency result is “inactive”.

Turning to `Cc1occc1-c1nnc(SCC(=O)NC2(C#N)CCCC2)n1C`, the Potency result was “inactive”.

For `N#Cc1c(NC(=O)C2CCCO2)sc2c1CCCCC2` (stereo unspecified), the Potency is 13.5 µM (active).

Regarding `O=C(O)c1ccc(/C=C2\SC(=S)N(NC(=O)c3ccc(Br)cc3)C2=O)cc1`, the Potency result is “inactive”.

Turning to `CCCCn1c(N)c(N(CCC(C)C)C(=O)COC(=O)c2cccnc2OCC)c(=O)[nH]c1=O`, the Potency entry was “inactive”.

As to `CCOc1ccc(NC(=O)CCc2c(C)nn(-c3ccc(N4CCCC4)nn3)c2C)cc1`, the Potency result was “inactive”.

Turning to `COC(=O)c1cc(NC(=O)c2sc3ccccc3c2Cl)cc(C(=O)OC)c1`, the Potency entry is “inactive”.

For `Cc1ccc(C(=O)Cc2nnc(C)s2)cc1`, the Potency was 9.53 µM (active).

As for `CCOC(=O)N1CCC(NC(=O)c2cnn(-c3cccc(C)c3)c2C2CCN(C(=O)OC(C)(C)C)CC2)CC1`, the Potency result is “inactive”.

As for `Cc1ccsc1C(=O)OCC(=O)c1cc2ccccc2o1`, the Potency was 5.36 µM (active).

Take `Fc1cc(F)c2nc(Nc3nc4c(F)cccc4s3)sc2c1`: the Potency is 4.78 µM (active).

`COc1ccc(-c2nc(Cn3c(=O)cc(C)c4c(C)nn(-c5ccccc5)c43)c(C)o2)cc1OC`: the Potency entry was “inactive”.

As for `Cc1cccc(N(C)C(=O)CS(=O)(=O)c2cccc3nsnc23)c1`, the Potency result was “inactive”.

`COC(=O)CN1C(=O)CSc2ccc(S(=O)(=O)Nc3cc(C)ccc3C)cc21`: the Potency entry was “inactive”.

Turning to `O=C(CSc1ccccc1)Nc1cccc(S(=O)(=O)N2CCOCC2)c1`, the Potency result is “inactive”.

`Cc1cccc2c1N(CCOc1ccccc1)C(=O)C2=O`: the Potency entry is “inactive”.

As to `O=C1Cc2cc(S(=O)(=O)Nc3cccc(F)c3)ccc2N1`, the Potency result was “inactive”.

For `COc1ccc(Cl)cc1NC(=O)CCC(=O)c1ccc(C)cc1`, the Potency entry is “inactive”.

Consider `CN(C(=O)COC(=O)Cn1cnc2c1c(=O)n(C)c(=O)n2C)C1(C#N)CCCCC1`, for which the Potency entry is “inactive”.

On to `Cn1c(NC(=O)c2ccc3c(c2)OCO3)cc(=O)n(C)c1=O`, for which the Potency entry is “inactive”.

On to `Clc1ccc2nc(CSc3ccccc3)cn2c1`, for which the Potency is 0.849 µM (active).

`O=C(NCCc1ccc(F)cc1)c1ccc(S(=O)(=O)N2CCCCC2)cc1`: the Potency entry is “inactive”.

For `CC(=O)N1CCN(C(=O)c2cc(-c3ccc(C)o3)nc3ccccc23)CC1`, the Potency is 4.78 µM (active).

For the molecule `c1ccc(CNc2ncnc3[nH]ncc23)cc1`, the Potency result is “inactive”.

Regarding `COc1cc(Cl)ccc1OCc1cc(C(=O)N(C)CCc2c(C)n[nH]c2C)no1`, the Potency result was “inactive”.

Take `CCOC(=O)c1cccc(NC(=O)c2cc(CN3CCCC3)on2)c1`: the Potency entry was “inactive”.

Take `COc1cccc(CSc2nc3nc(C)cc(C)n3n2)c1`: the Potency entry was “inactive”.

Regarding `Cc1cccc(NC(=S)NC(=O)c2ccc(Br)o2)c1`, the Potency is 19 µM (active).

As to `Cc1cc(C)cc(-n2c(SCC(=O)NCC3CCCO3)nc3c([nH]c4ccccc43)c2=O)c1` (stereo unspecified), the Potency entry was “inactive”.

`CC1=C(C(=O)OCC(C)C)C(c2ccc(OCc3ccccc3)cc2)N2C(=O)CCSC2=N1` (stereo unspecified): the Potency result is “inactive”.

`Oc1ccc(-c2nncn2-c2ccccc2)cc1`: the Potency result was “inactive”.

With `COc1ccc2[nH]c3ccc(OC)cc3c2c1`, the Potency was 21.3 µM (active).

Regarding `Nc1c(C(=O)NCc2ccccc2)sc2nc3c(cc12)C(=O)CCC3`, the Potency entry is “inactive”.

In the case of `Cc1c(C(=O)Nc2cccc(Cl)c2)cn2c(nc3ccccc32)c1C#N`, the Potency entry is “inactive”.

For `COc1ccc(N(CC(=O)NC(C)(C)C)C(=O)c2ccco2)cc1`, the Potency entry was “inactive”.

For `COc1ccc(NS(=O)(=O)c2cc3c(cc2C)N(C(C)=O)CCO3)cc1`, the Potency result was “inactive”.

On to `CCCCn1c(CNC(=O)C23CC4CC(CC(C4)C2)C3)nnc1SCC(=O)Nc1ccc(C)cc1`, for which the Potency entry was “inactive”.

With `CC1(C)CC(N2CCN(C(c3ccccc3)c3ccccc3)CC2)=CC(=[N+]2CCCCC2)C1`, the Potency result is “inactive”.

For `CCCn1nc(NS(=O)(=O)c2ccccc2)c2cc3cc(C)ccc3nc21`, the Potency was 16.9 µM (active).

For `CCOC(=O)c1sc(/N=C/Nc2nc(C)c(C(=O)OCC)s2)nc1C`, the Potency result was “inactive”.

As to `O=C(NCc1cn2ccsc2n1)Nc1cccc(Cl)c1`, the Potency entry was “inactive”.

With `COc1ccccc1NC(=O)C(C)OC(=O)CC1CCCC1` (stereo unspecified), the Potency entry is “inactive”.

As for `Cc1ccc(C2CCN(C(=O)c3cnn(-c4ccccc4Cl)c3C3CCN(C(=O)OC(C)(C)C)CC3)C2)cc1` (stereo unspecified), the Potency result is “inactive”.

`O=C(CCc1ccccc1)NCc1ccc2c(c1)CCN2C(=O)c1ccccc1`: the Potency entry was “inactive”.

Regarding `c1ccc(-c2cc(-c3nnc4sc(-c5ccccn5)nn34)[nH]n2)cc1`, the Potency was 10.7 µM (active).

On to `COc1ccc(-n2ccnc(NCCc3ccc(Cl)cc3)c2=O)cc1OC`, for which the Potency entry is “inactive”.

Consider `CCCCCc1ccc(-c2ccc(OCC)cc2)nc1`, for which the Potency is 10.7 µM (active).

Turning to `O=C(O)c1ccc(/C=N/NC(=S)NCc2ccccc2)cc1`, the Potency entry is “inactive”.

Take `O=C(Cc1ccc(Cl)cc1)Nc1ccc2nn(-c3ccc(Cl)cc3)nc2c1`: the Potency result was “inactive”.

`CCN(CC)CCn1c2c(c(SCC(=O)Nc3nc4ccccc4s3)nc1=O)CCCC2`: the Potency result was “inactive”.

Regarding `CC(=O)Nc1cccc(C(=O)OCN2C(=O)c3ccccc3C2=O)c1`, the Potency entry is “inactive”.

For `COc1ccccc1NC(=O)c1oc2ccccc2c1NC(=O)COc1ccccc1OC`, the Potency result is “inactive”.

Regarding `Nc1ccn(CC(=O)N2CCN(c3ccccn3)CC2)c(=O)n1`, the Potency result is “inactive”.
